Results taken from a collection of fitness landscapes (doi:10.1126/science.1257360).
The full ranking holds about 140,000 sequences; the median of “enrichment ratio after two sorts for PhoP signalling” is about 0, and the highest 2% start at about 11. The entries come from a sample that favours the highest values as a whole.

B1: PhoQ; a variant is named by its letters at X, in order, P23837 (parent)
chain: MKKLLRLFFPLSLRVRFLLATAAVVLVLSLAYGMVALIGYSVSFDKTTFRLLRGESNLFYTLAKWENNKLHVELPENIDKQSPTMTLIYDENGQLLWAQRDVPWLMKMIQPDWLKSNGFHEIEADVNDTSLLLSGDHSIQQQLQEVREDDDDAEMTHSVAVNVYPATSRMPKLTIVVVDTIPVELKSSYMVWSWFIYVLSANLLLVIPLLWVAAWWSLRPIEALAKEVRELEEHNRELLNPATTRELTSLVRNLNRLLKSERERYDKYRTTLTDLTHSLKTPLXXLQXXLRSLRSEKMSVSDAEPVMLEQISRISQQIGYYLHRASMRGGTLLSRELHPVAPLLDNLTSALNKVYQRKGVNISLDISPEISFVGEQNDFVEVMGNVLDNACKYCLEFVEISARQTDEHLYIVVEDDGPGIPLSKREVIFDRGQRVDTLRPGQGVGLAVAREITEQYEGKIVAGESMLGGARMEVIFGRQHSAPKDE

Variants of: B1
Assay: enrichment ratio after two sorts for PhoP signalling (ratio (wild type AVST 3.29)); higher = more functional
Conditions: with PhoP (E. coli)

Variant	enrichment ratio
DFEW	≤ 0.25
DSVD	≤ 0.25
KHWM	≤ 0.25
VFFE	≤ 0.25
QDVC	≤ 0.25
AYPL	≤ 0.25
CSYH	≤ 0.25
FHNW	≤ 0.25
IIGT	≤ 0.25
SECK	≤ 0.25
SECP	≤ 0.25
SECL	18.7
SECA	19.7
SEGD	1.88
SEYD	≤ 0.25
SECS	20.4
SEEL	≤ 0.25
SEAI	7.14
SECI	28.3
NECL	≤ 0.25
SEDH	≤ 0.25
FMWQ	≤ 0.25
KFFK	≤ 0.25
EHGM	≤ 0.25
IQWT	≤ 0.25
KMGN	≤ 0.25

Variant	enrichment ratio
YTDA	≤ 0.25
VCDM	≤ 0.25
EGPQ	≤ 0.25
LCVP	≤ 0.25
FEGG	≤ 0.25
MECG	9.16
QECG	23
MECQ	≤ 0.25
SENW	≤ 0.25
IWCG	≤ 0.25
SECE	15.4
SRCQ	1.15
FECG	30.4
SENE	≤ 0.25
STCG	9.46
SECQ	11.4
DDMI	≤ 0.25
WKTT	≤ 0.25
EERG	≤ 0.25
WYHV	≤ 0.25
FLNY	≤ 0.25
FECI	3.72
SECV	24.5
SEYV	5.27
FECS	19.8
SLCG	6.01

Variant	enrichment ratio
SECG	13.7
SRCG	≤ 0.25
FECA	≤ 0.25
SRCV	5.55
MMWP	≤ 0.25
LWRR	≤ 0.25
YSRA	≤ 0.25
QHHS	≤ 0.25
DQIV	≤ 0.25
GIST	8.78
LNST	≤ 0.25
GNST	15.1
GVST	≤ 0.25
GESK	≤ 0.25
MNST	≤ 0.25
TNST	12.6
GEST	16.9
MEST	5.63
ARCL	4.81
GDEI	≤ 0.25
EMQY	≤ 0.25
PNEV	≤ 0.25
IGRG	≤ 0.25
IFWY	≤ 0.25
SWHL	0.549
HMCK	≤ 0.25

Variant	enrichment ratio
YTWG	≤ 0.25
TTDF	16.9
YTSF	≤ 0.25
CKMF	38.2
YTDF	≤ 0.25
CKFF	≤ 0.25
TTWG	12.2
TTSF	13.7
CKAF	≤ 0.25
CTDF	≤ 0.25
KQSF	≤ 0.25
STWG	≤ 0.25
HDWN	≤ 0.25
LGQF	≤ 0.25
TLMP	≤ 0.25
DGEM	≤ 0.25
EYIG	≤ 0.25
LWNR	≤ 0.25
GEFD	≤ 0.25
SQIR	≤ 0.25
MDDP	≤ 0.25
TTPS	≤ 0.25
RIMF	≤ 0.25
QVDF	15.1
NVDF	≤ 0.25
THMF	9.68

Variant	enrichment ratio
TTYI	6.16
YTEL	≤ 0.25
TTMF	20.9
TTHF	11.8
QVHF	0.315
TTEL	16.6
TTPA	≤ 0.25
PVYQ	≤ 0.25
GLRF	≤ 0.25
VHDP	≤ 0.25
NRQL	≤ 0.25
DQAF	≤ 0.25
KQIG	≤ 0.25
WLRY	≤ 0.25
NHDF	≤ 0.25
YTQF	≤ 0.25
YTAF	≤ 0.25
TTWN	15.1
STWN	≤ 0.25
LTAF	≤ 0.25
GTQF	≤ 0.25
SHDF	≤ 0.25
YTWN	≤ 0.25
THDF	11.6
TTQF	22.7
TTAF	14

Variant	enrichment ratio
RKCR	≤ 0.25
QNKW	≤ 0.25
YVTW	≤ 0.25
DWIG	≤ 0.25
ERDP	≤ 0.25
VGHC	≤ 0.25
NFWG	≤ 0.25
KTWY	≤ 0.25
YTWS	≤ 0.25
TTWI	9.7
KQSA	≤ 0.25
KSYN	≤ 0.25
TTGL	12.3
YTGL	≤ 0.25
YTSA	≤ 0.25
TTWS	11.9
TTYN	12.5
WIYN	≤ 0.25
TTSA	11.5
STGL	9.48
IEKA	≤ 0.25
RHPA	≤ 0.25
PCEP	≤ 0.25
MEYV	5.49
WFPG	≤ 0.25
